Data reported in PubChem BioAssay (NCI).
The panel holds about 83,000 compounds, 20% with a hit somewhere; the sample as a whole holds those more often.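 Cell lines were cultured in 96-well plates, exposed to a single compound concentration, and assessed for percent growth 48 hours later.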 A number with no mark means an inactive call. Calls of active or inactive are those of the source. The calls were made as follows: active = growth percent below 10; inactive = the rest.

What was measured:
Experiment in all cases: NCI-60 one-dose screen, 48 h (100 = growth as untreated, 0 = no growth, -100 = all killed)
Conditions in all cases: 10 µM unless noted
[1] = system: T-47D breast
[2] = system: BT-549 breast
[3] = system: MDA-MB-435 melanoma
[4] = system: SW-620 colon
[5] = system: MCF7 breast
[6] = system: HCT-116 colon
[7] = system: HCC-2998 colon
[8] = system: KM12 colon

Row | Compound | growth [1] | growth [2] | growth [3] | growth [4] | growth [5] | growth [6] | growth [7] | growth [8]
1 | COC(=O)c1c2c(c(C)[n+]([O-])c1C)C(=O)C(NCc1cccc(Cl)c1)=CC2=O | 6% (active) | 49.3% | -68.5% (active) | 7.1% (active) | -36% (active) | 1.18% (active) | 15.3% | 17.7%
2 | CCCCNC(=O)Oc1ccc(/C(=C(/C)Cc2ccc(OC)cc2)c2ccc(OCCN3CCCCCC3)cc2)cc1 | 38.8% | 93.2% | 90.5% | 85.9% | 27.3% | 54.9% | 83.8% | 60.6%
3 | CCOC(=O)c1c(C)nc2c(c1N)CC(=O)N2Cc1ccc(OC)cc1 | 32.2% | 18.5% | 88.3% | 77.6% | 37.5% | 12.6% | 51.1% | 58%
4 | COCCn1cc(-c2csc(-c3c[nH]c4ccc(Br)cc34)n2)c2cccnc21 | -1.1% (active) | 22.6% | 29% | 27.9% | 12% | 24.2% | 15.3% | 13.4%
5 | Nc1nc(N)c(N=Nc2ccccc2)c(-c2ccccc2)n1 | 10.2% | 47% | 73.1% | 86.3% | 19.4% | 69.7% | 76.4% | 33.4%
6 | Oc1c(CN2CCOCC2)cc(COCc2ccccc2)c2cccnc12 | 10.4% | 36.4% | 46.8% | 28.9% | 9.26% (active) | 21.6% | 54.2% | 35.6%
7 | Cc1ccccc1Nc1cc(O)c2c(=O)cc(-c3ccccc3)oc2c1 | 36.5% | 47.1% | 1.9% (active) | 21% | 15.5% | 15.2% | 76.7% | 36.4%
8 | CN(CCCNC(=O)CCOCCOCCOCCNC(=O)Cc1ccc2ccc3cccc4ccc1c2c34)CCCNc1cc(-c2ccc3ccccc3c2)nc2ccccc12 | -80.9% (active) | -83.6% (active) | -79.6% (active) | -79.6% (active) | -82.3% (active) | -98.2% (active) | -87.4% (active) | -86.6% (active)
9 | Oc1c(CN2CCC(N3CCCCC3)CC2)cc(Cc2cc(CN3CCC(N4CCCCC4)CC3)c(O)c3ncccc23)c2cccnc12 | 7.31% (active) | 27% | -13.1% (active) | – | 6.62% (active) | 13% | 32.9% | 21.7%
10 | C#CC#CC#CC#CC#CC#CC#CC#CCC1OC[C@H](COC(=O)O[C@@H](C(=O)O[C@H]2C[C@@]3(O)[C@@H](OC(=O)c4ccccc4)[C@@H]4[C@]5(OC(C)=O)CO[C@@H]5C[C@H](O)[C@@]4(C)C(=O)[C@H](OC(C)=O)C(=C2C)C3(C)C)[C@@H](NC(=O)c2ccccc2)c2ccccc2)O1 (stereo partly specified) | 41.3% | 26.4% | -48% (active) | – | 25% | 14.2% | 10.4% | 10.8%
11 | O=C(NC(Cc1nnc2n(Cc3ccccc3)c(=O)c3c4c(sc3n12)CCCC4)c1ccccc1)c1ccccc1 (stereo unspecified) | 102% | 100% | 105% | – | 97.9% | 81.4% | 108% | 108%
12 | N#CC1CCc2c(c(-c3ccc4nc(N)sc4c3)nc3ccc4[nH]ncc4c23)C1 (stereo unspecified) | 94% | 65.5% | -2.8% (active) | – | 21.7% | 25.6% | 48.2% | 24.4%
13 | Cc1ccc(/C=C/C(=O)c2ccc(-n3cc(CN4CCN(c5cc6c(cc5F)c(=O)c(C(=O)O)cn6C5CC5)CC4)nn3)cc2)cc1 | 86.7% | 73.7% | 77.4% | – | 59.2% | 8.04% (active) | 92.4% | 84.1%
14 | CCN(CC)CCCOc1ccc2ncnc(Nc3ccc(Oc4cccc(C(F)(F)F)c4)c(Cl)c3)c2c1 | 18.7% | 81.4% | -85.7% (active) | – | -45.2% (active) | -10.1% (active) | -85.4% (active) | -24.3% (active)
15 | Cc1ccc2nc(-c3ccc(C(=O)NNC(=S)Nc4ccccc4)cc3)[nH]c2c1 | 86.3% | 90.6% | 97.8% | – | 79.5% | 84.6% | 103% | 94.8%
16 | NC1=Nc2cc(OCCCCN3Cc4ccccc4C3)c(OCC3CC3)cc2C12CCCC2 | -46.9% (active) | 82.2% | 5.33% (active) | – | 10.6% | 11.3% | -58.2% (active) | 46.5%
17 | CC(=O)c1sc2sc(C(C)=O)c(C)c2c1C | 89% | 105% | 102% | – | 73.1% | 83.1% | 102% | 107%

Row | Compound | growth [1] | growth [2] | growth [3] | growth [4] | growth [5] | growth [6] | growth [7] | growth [8]
18 | O=C(c1c[nH]c2ccccc12)c1n[nH]c(=S)n1-c1cccc(Br)c1 | 26.1% | 120% | 102% | – | 33.4% | 89.7% | 38.8% | 50.7%
19 | COc1cccc(-c2cc(-c3cccc(Cl)c3)c(C#N)c(=O)[nH]2)c1 | 80.1% | 53.5% | 4.96% (active) | – | 55.5% | 73.9% | 98.7% | 57.5%
20 | Cc1ccc(-c2nc(N3CCNCC3)c3oc(-c4ccc(C)cc4)nc3n2)cc1 | 37.3% | 83.4% | -77.1% (active) | – | -73.1% (active) | -39.4% (active) | 65.5% | -81.9% (active)
21 | Cn1cc(-c2ccc(-c3cn(C)c4ccc(Cl)cc34)[nH]2)c2cc(Cl)ccc21 | -51.1% (active) | -83.7% (active) | 19.5% | – | 18.8% | -85.5% (active) | -72.2% (active) | -33.5% (active)
22 | CCO/C=N/C1=C(C#N)C(c2ccc(F)cc2)c2sc3c(F)cccc3c2O1 (stereo unspecified) | 40.6% | 48.5% | -23.7% (active) | – | 15.7% | 39% | 77% | 32.5%
23 | CC(=C(c1ccc(OCCN2CCCCC2)cc1)c1ccc(OCCN2CCCCC2)cc1)c1ccc(Cl)cc1 | -72.6% (active) | -87% (active) | -96.6% (active) | – | -85.4% (active) | -88.9% (active) | -93.4% (active) | -84.9% (active)
24 | CCCCCCCCCCCCCCCCCCOc1ccccc1CC(=O)NCC[N+]1(C)CCCCC1 | 75.3% | 74.9% | 60.5% | – | 53.3% | 57.4% | 32.2% | 28.8%
25 | CCCCCCCCCCCCCCCCCC1=NC(C)(C)CN1CC(C)O (stereo unspecified) | 72.6% | 101% | 50.9% | – | 42.4% | 7.84% (active) | 75.3% | 44.1%
26 | Cn1cc(-c2nn3cc(-c4cccs4)nc3s2)c2cc(F)ccc21 | 45% | 43.1% | -43.4% (active) | – | 21.4% | 14.2% | 66.8% | 22.2%
27 | O=C1NC(=O)/C(=C/c2c(-c3ccccc3)nc3sc(COc4ccccc4)nn23)S1 | 89.4% | 92.8% | 102% | – | 83.5% | 89.3% | 107% | 100%
28 | N#Cc1nc(-c2ccccc2)oc1S(=O)(=O)N1CCN(c2ccc(F)cc2)CC1 | 55.8% | 59.7% | 67.5% | – | 38.5% | 52.8% | 94% | 81.9%
29 | FC(F)(F)Oc1cccc(-c2cnc3ccc(-c4ccncc4)nn23)c1 | -0.156% (active) | 25.2% | 12.3% | – | 10.7% | 10.8% | 32.5% | 8.63% (active)
30 | C=C(C)[C@@H]1CCC[C@]2(C(=O)O)CC[C@]3(C)[C@@H](CC[C@@H]4[C@@]5(C)C/C(=C/c6ccncc6)C(=O)C(C)(C)[C@@H]5CC[C@]43C)[C@@H]12 | 47.5% | 46.5% | 19.8% | – | 19.1% | 4.88% (active) | 23.8% | 19.7%
31 | CC[C@]12C=CCN3CC[C@@]4(c5ccc(OC)cc5N(C)[C@H]4[C@@](O)(C(=O)OC)[C@@H]1OC(=O)CCC[P+](c1ccccc1)(c1ccccc1)c1ccccc1)[C@@H]32 | 1.08% (active) | 11% | -21.6% (active) | – | -3.34% (active) | 8.72% (active) | -22.5% (active) | -27.2% (active)
32 | NS(=O)(=O)c1ccc(NC(=O)/C(=C\c2ccc(Cl)cc2Cl)NC(=O)c2ccccc2)cc1 | 87.5% | 89.1% | 97.7% | – | 90.1% | 97.3% | 103% | 102%
33 | CCN1C(=O)N(CC)C2C1N=C(SCc1ccc(Cl)cc1)N2/N=C/C=C/c1ccccc1OC (stereo unspecified) | 41.6% | 106% | -16.9% (active) | – | 13.5% | 37% | 85.9% | 64.6%
34 | CNC(C)[C@H]1CCC2C3CC=C4C(=O)[C@@H](NC(=O)C=C(C)C)CC[C@]4(C)C3CC[C@@]21C (stereo partly specified) | -21% (active) | 35.9% | -40.6% (active) | – | -41.8% (active) | -30% (active) | -6.4% (active) | 10.1%
